Test [1] can be described thus: inhibitors of TNFa-induced NFkB p65 translocation, primary screen, imaging, HUVEC, MLSMR starter and 10KST1 sets (AID 438;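 active = inhibition above 20% together with a positive visual image hit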;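 note: compound added about 3h40 before a 20 min TNFalpha stimulation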;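 for inhibition: signal is the nuclear over cytoplasmic p65 intensity ratio per well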). The conditions noted are these: HUVEC TNFa-induced p65 nuclear translocation; cell count: measured here: nuclei count (cytotoxicity indicator), at 2.08 µM; inhibition: at 2 µM, stronger effect = higher value, 0% TNFa-plus-vehicle, 100% no-TNFa wells.
Test [2] can be described thus: reduction of polyQ htt aggregates in cells – imaging, exon1htt(103Q)mCFP cells, high-content imaging, primary screen (AID 483;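 active = visual image review flags a hit and inhibition of aggregation exceeds 20%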;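 note: compound exposure lasted 3 days before fixation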;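 for nuclei count: percent of the per-plate median nuclei count of sample wells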). The conditions noted are these: exon1htt(103Q)mCFP cell line, aggregate imaging, at 2 µM; inhibition of aggregation: stronger effect = higher value; nuclei count: measured here: cell count, toxicity.
Test [3] in a line: endothelial E-selectin expression blockers – imaging, HUVEC, immunofluorescence, MLSMR starter and 10KST1 sets, primary screen (AID 487).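 For inhibition: signal is fraction of cell area covered by stained E-selectin grains.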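 For nuclei count: 100% = median nuclei count of all wells on the same plate.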 As to conditions: HUVEC TNFalpha-induced E-selectin immunofluorescence imaging, at 2 µM; inhibition: stronger effect = higher value; nuclei count: measured here: cell number, toxicity.
The target in test [4] is Voltage-gated potassium channel subunit beta-2 (Rattus norvegicus) (UniProt P62483). Nature of the test: inhibitors of rat Kvbeta2 reductase activity – biochemical, NADPH fluorescence, primary screen (AID 622;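 active = fluorescence slope higher than the sample average by over 3 SD, cut at about -0.22 in these data, passing the limit was not always enough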;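 note: slope of raw intensity against log time taken from 70 to 1610 s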). The conditions noted are these: recombinant KvBeta, 4-cyanobenzaldehyde reduction, at 10 µM, stronger effect = higher value.
Test [5] shares this target. Nature of the test: enhancers of rat Kvbeta2 NADPH turnover – biochemical, NADPH fluorescence, primary screen (AID 623;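 active = NADPH fluorescence slope more negative than the mean of all samples by about 3 SD, 99.7% confidence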;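 note: fluorescence intensity change per second fitted from 20 to 320 s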). The conditions noted are these: Recombinant KvBeta, NADPH fluorescence decrease slope, 10 min; at 10 µM; stronger effect = lower value.
In test [6] the target is Alpha-2C adrenergic receptor (Homo sapiens) (UniProt P18825). Put plainly: compounds altering alpha2C-coupled GIRK flux – cell-based, HEK293 alpha2C/GIRK1/2, thallium flux, primary screen (AID 624;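 active = fluorescence slope after compound addition differing from the mean of all screened samples at 99.7% confidence, in either direction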;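 note: slope of fluorescence ratio to pre-addition baseline per second over 15 to 24 s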). The conditions noted are these: thallium flux BTC fluorescence, at 10 µM, actives lie on both sides.
A short description of test [7]: blockers of RIG-like receptor reporter activation – cell-based, Sendai virus stimulus, luciferase, 10K MLSCN set, TLR/RLR signaling modifier project, primary screen (AID 602276;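 active = inhibition at or above 50% at 10 µM; inactive = inhibition below 50%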;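 note: firefly luciferase from ISG56 promoter only with Renilla not read in this screen; 0% = Sendai virus plus DMSO and 100% = medium plus DMSO without virus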). The conditions noted are these: HEK293 RL24 IRF3 luciferase reporter, at 10 µM, stronger effect = higher value.
Test [8] is described as follows: TLR3 IRF3 reporter activation blockers – cell-based, poly I:C stimulus, luciferase, 10K MLSCN set, primary screen (AID 602277;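 active = inhibition of the reporter signal at or above 50%; inactive = inhibition below 50%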). The conditions noted are these: HEK293-TLR3 RL24 IRF3 luciferase reporter, at 10 µM, stronger effect = higher value. In general terms: A reporter such as luciferase makes a cellular process visible.

The results in this text go back to PubChem BioAssay.

Molecules are shown by their SMILES. The source made the active and inactive calls.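 Rule for the calls, unless noted: active = visually confirmed hit in the image check and inhibition above 20%; inconclusive = visually confirmed hit but inhibition not above 20%; inactive = no visual hit in the image check.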

Sequence of Alpha-2C adrenergic receptor (Homo sapiens) (P18825 whole entry, looked up): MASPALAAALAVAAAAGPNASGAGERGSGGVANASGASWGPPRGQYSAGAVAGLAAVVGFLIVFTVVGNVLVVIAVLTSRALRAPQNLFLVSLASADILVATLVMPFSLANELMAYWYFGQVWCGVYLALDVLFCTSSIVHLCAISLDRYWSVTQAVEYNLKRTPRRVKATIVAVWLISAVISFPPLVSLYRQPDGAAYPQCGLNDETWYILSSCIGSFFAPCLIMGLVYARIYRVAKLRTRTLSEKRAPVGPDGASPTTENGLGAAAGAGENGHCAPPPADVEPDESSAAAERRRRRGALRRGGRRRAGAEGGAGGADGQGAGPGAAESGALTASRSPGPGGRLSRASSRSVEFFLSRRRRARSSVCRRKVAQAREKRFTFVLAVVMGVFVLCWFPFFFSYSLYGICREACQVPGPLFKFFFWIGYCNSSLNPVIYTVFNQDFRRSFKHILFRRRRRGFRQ
Sequence of Voltage-gated potassium channel subunit beta-2 (Rattus norvegicus) (P62483 whole entry, looked up): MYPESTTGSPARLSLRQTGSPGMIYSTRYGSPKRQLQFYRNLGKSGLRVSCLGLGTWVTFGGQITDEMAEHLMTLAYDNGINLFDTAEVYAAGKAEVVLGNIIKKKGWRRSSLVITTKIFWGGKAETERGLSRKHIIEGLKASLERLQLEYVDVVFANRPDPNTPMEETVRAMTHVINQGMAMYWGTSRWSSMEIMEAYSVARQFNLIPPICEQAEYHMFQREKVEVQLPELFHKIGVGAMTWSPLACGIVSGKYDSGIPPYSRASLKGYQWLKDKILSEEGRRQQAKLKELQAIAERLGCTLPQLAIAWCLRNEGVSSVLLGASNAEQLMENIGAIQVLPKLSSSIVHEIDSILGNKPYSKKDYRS

As for `Cc1ccccc1-n1c(Cn2c(=O)sc3ccccc32)nnc1SCC(N)=O`, the cell count in test [1] turned out to be 542. Also, the inhibition (as a rule, the drop in the measured response relative to a control, in per cent) was 4.5% (inactive) in test [1], -28.8% (inactive) in test [3], 16.4% (inactive) in test [7] and 25.2% (inactive) in test [8]. For the same molecule, the inhibition of aggregation in test [2] is 4.1% (inactive). The nuclei count in test [2] worked out at 110%; in test [3], 111%. Besides, the fluorescence slope in test [4] is -0.518 (inactive). In addition, the NADPH fluorescence slope in test [5] was -3.8e-05 (inactive). In test [6], the slope was 0.00845 (inactive).
With `COc1cc(C(=O)N2CCN(c3cc(Cl)ccc3Cl)CC2)cc(OC)c1OC`, in test [1], the cell count is 630. Moreover, the inhibition is -6.1% (inactive) in test [1], -62.3% (inactive) in test [3], 12% (inactive) in test [7] and 78.9% (active) in test [8]. Moreover, in test [2], the inhibition of aggregation was 1% (inactive). Besides, the nuclei count in test [2] turned out to be 34.1%; in test [3], 98.9%. The fluorescence slope in test [4] was -0.425 (inactive). For the same molecule, the NADPH fluorescence slope in test [5] was -7.3e-05 (inactive). In addition, in test [6], the slope is 0.00499 (inactive).
Consider `Fc1cccc(Nc2cc(-n3cccn3)ncn2)c1`, for which the cell count in test [1] came to 553. The inhibition in test [1] is -8.3% (inactive); in test [3] it was -65.9% (inactive); in test [7], -32.7% (inactive); in test [8], -66.1% (inactive). Moreover, in test [2], the inhibition of aggregation is -0.2% (inactive). For the same molecule, the nuclei count amounted to 89.5% in test [2] and 109% in test [3]. The fluorescence slope in test [4] was -0.509 (inactive). The NADPH fluorescence slope in test [5] was -7.2e-05 (inactive). Further, in test [6], the slope was 0.00508 (inactive).
For the molecule `CC(=O)Nc1ccc(N=Cc2ccc[nH]2)cc1`, the cell count in test [1] amounted to 362. In addition, the inhibition in test [1] is 3.4% (inactive); in test [3], 9.1% (inactive); in test [7], 9.12% (inactive); in test [8], -21% (inactive). For the same molecule, in test [2], the inhibition of aggregation was -8.9% (inactive). Further, the nuclei count in test [2] was 108%; in test [3] it was 99.4%. The fluorescence slope in test [4] was -0.264 (inactive). Moreover, the NADPH fluorescence slope in test [5] is -1.6e-05 (inactive). Moreover, in test [6], the slope was 0.00576 (inactive).
Regarding `O=C(c1ccco1)N1CCN(S(=O)(=O)c2ccc3c(c2)CCN3C(=O)C2CCC2)CC1`, the cell count in test [1] came out at 600. The inhibition in test [1] was 1.2% (inactive); in test [3] it was -53.2% (inactive); in test [7], -18.7% (inactive); in test [8] it was -87.3% (inactive). For the same molecule, the inhibition of aggregation in test [2] was 22.2% (inactive). The values for the nuclei count in test [2] and in test [3] were 97% and 115%, respectively. In addition, the fluorescence slope in test [4] was -0.425 (inactive). For the same molecule, the NADPH fluorescence slope in test [5] was -3.6e-06 (inactive). In addition, the slope in test [6] was 0.00394 (inactive).
As to `Cn1c(=O)c2c(nc(SCCCC#N)n2Cc2ccccc2F)n(C)c1=O`, the cell count in test [1] was found to be 601. The inhibition in test [1] is 4.5% (inactive); in test [3], -51% (inactive); in test [7] it was 12.9% (inactive); in test [8], 36.5% (inactive). The inhibition of aggregation in test [2] was -13.6% (inactive). Moreover, the nuclei count was 109% in test [2] and 119% in test [3]. For the same molecule, in test [4], the fluorescence slope is -0.416 (inactive). Also, in test [5], the NADPH fluorescence slope was -2.8e-05 (inactive). Also, the slope in test [6] is 0.00541 (inactive).
For the molecule `COC(=O)c1cn(NC(=O)c2cccnc2)c(=O)c2ccccc12`, the cell count in test [1] was determined as 364. The inhibition is 2.5% (inactive) in test [1], 29.8% (inactive) in test [3], 10.1% (inactive) in test [7] and 18.9% (inactive) in test [8]. Also, in test [2], the inhibition of aggregation was -32.8% (inactive). Moreover, the nuclei count in test [2] was found to be 112%; in test [3], 115%. Moreover, the fluorescence slope in test [4] was -0.538 (inactive). Further, the NADPH fluorescence slope in test [5] is -6.1e-05 (inactive). The slope in test [6] was 0.00509 (inactive).
Consider `CCc1ccc(NC(=O)c2cccnc2)cc1`, for which the cell count in test [1] was determined as 337. The inhibition was -3.8% (inactive) in test [1], -14.1% (inactive) in test [3], -27% (inactive) in test [7] and -80.3% (inactive) in test [8]. Moreover, in test [2], the inhibition of aggregation is 23.7% (inactive). For the same molecule, the nuclei count in test [2] came to 88%; in test [3], 110%. Further, the fluorescence slope in test [4] is -0.429 (inactive). For the same molecule, in test [5], the NADPH fluorescence slope was -2.2e-05 (inactive). Also, the slope in test [6] is 0.00479 (inactive).
In the case of `Cc1cc(N=Cc2cc(Br)ccc2O)no1`, the cell count in test [1] is 330. Besides, the inhibition is -6.7% (inactive) in test [1], -147% (inactive) in test [3], 15.6% (inactive) in test [7] and 15.7% (inactive) in test [8]. In addition, in test [2], the inhibition of aggregation is -17.3% (inactive). The figures for the nuclei count in test [2] and in test [3] were 106% and 121%, respectively. In test [4], the fluorescence slope was -0.311 (inactive). Besides, in test [5], the NADPH fluorescence slope was -3.4e-05 (inactive). The slope in test [6] was 0.00663 (inactive).
In the case of `CCn1c(SCC(=O)Nc2cccc(C)c2)nc2c(c1=O)SC(C)C2` (centres undefined), in test [1], the cell count turned out to be 576. In addition, the inhibition in test [1] is -3.4% (inactive); in test [3], -11.7% (inactive); in test [7], 12.1% (inactive); in test [8], 25.9% (inactive). Also, in test [2], the inhibition of aggregation is 40.7% (inactive). Besides, the figures for the nuclei count in test [2] and in test [3] were 85.6% and 86%, respectively. Further, the fluorescence slope in test [4] is -0.537 (inactive). Besides, the NADPH fluorescence slope in test [5] is -4.6e-05 (inactive). Moreover, the slope in test [6] was 0.00615 (inactive).
For the molecule `COC(=O)c1ccc(C2CC(=O)Nc3cc(OC)c(OC)c(OC)c32)cc1` (centres undefined), in test [1], the cell count stood at 416. Further, the inhibition in test [1] was 3.3% (inactive); in test [3] it was -82.3% (inactive); in test [7] it was 11.7% (inactive); in test [8], 25.2% (inactive). Also, in test [2], the inhibition of aggregation was 11.2% (inactive). The values for the nuclei count in test [2] and in test [3] were 90.4% and 157%, respectively. In test [4], the fluorescence slope was -0.424 (inactive). The NADPH fluorescence slope in test [5] was -3.3e-05 (inactive). Besides, the slope in test [6] was 0.00514 (inactive).
With `Cc1nn(S(=O)(=O)N2CCCCC2)c(C)c1Br`, the cell count in test [1] came out at 335. Moreover, the inhibition in test [1] is 4% (inactive); in test [3], -93.4% (inactive); in test [7], 1.73% (inactive); in test [8], 17.2% (inactive). In addition, the inhibition of aggregation in test [2] was 10.9% (inactive). The values for the nuclei count in test [2] and in test [3] were 101% and 119%, respectively. In addition, in test [4], the fluorescence slope is -0.291 (inactive). In test [5], the NADPH fluorescence slope was -1.5e-05 (inactive). In addition, the slope in test [6] is 0.00571 (inactive).
With `CCOC(=O)c1ccc2ncc(C(=O)OCC)c(NCCN(C)C)c2c1`, the cell count in test [1] was 770. In addition, the inhibition in test [1] is -3.3% (inactive); in test [3], -63.4% (inactive); in test [7], 10% (inactive); in test [8], 44% (inactive). Also, the inhibition of aggregation in test [2] was -5.5% (inactive). In addition, the nuclei count in test [2] is 94%; in test [3], 113%. Moreover, the fluorescence slope in test [4] was -0.545 (inactive). For the same molecule, in test [5], the NADPH fluorescence slope is -3.1e-05 (inactive). Besides, the slope in test [6] was 0.00656 (inactive).
For `Cc1cc(-n2c(C)cc(C(=O)CSc3nc4ccccc4c(=O)n3Cc3ccco3)c2C)no1`, the cell count in test [1] stood at 288. Besides, the inhibition was -8.6% (inactive) in test [1], -104% (inactive) in test [3], 8.08% (inactive) in test [7] and -48.8% (inactive) in test [8]. The inhibition of aggregation in test [2] was 8.4% (inactive). For the same molecule, the nuclei count in test [2] worked out at 95%; in test [3], 96.6%. The fluorescence slope in test [4] was -0.441 (inactive). Also, the NADPH fluorescence slope in test [5] is -2e-05 (inactive). In addition, the slope in test [6] was 0.00698 (inactive).
